Records with an inconclusive call do not appear. Entries that show only a call come without a potency. Activity calls are given as the source filed them. Unless noted, calls come from the whole dose curve; as a rule, active = well fitted curve in the direction sought with a large enough effect; inconclusive = small, poorly fitted or top-dose-only effect, or another doubt; inactive = no such curve, though single readings can be large; an effect the other way counts as inactive or inconclusive.
Experiments:
[1] = qHTS to identify inhibitors of the type 1 interferon - major histocompatibility complex class I in skeletal muscle: primary screen against the NCATS Mechanism Interrogation Plate v5.0 (MIPE) Libary (AID 1347411); note: nearly all actives have a fitted effect of over 65% in size
Summary of the method: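 HLA-B HiBit myoblasts, dexamethasone-free medium + 4 ng/ml IFN-b, 24 h compound, 11-pt 1:3 from 46 uM final. Readout: Nano-Glo HiBiT lytic luminescence after 10 min lysis, RT.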

[2] = molecular target: Cytochrome P450 2D6 (Homo sapiens) (UniProt P10635); test: Cytochrome P450 family 2 subfamily D member 6 (CYP2D6) small molecule antagonists: luciferase biochemical (cell-free) qHTS assay (AID 1645840; active = well fitted curve in the direction sought with a large enough effect in the repeat runs; an effect the other way counts as inactive or inconclusive; note: nearly all actives have a fitted effect of over 55% in size; note: potency is the fitted concentration of half-maximal effect)
Summary of the method: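 P450-Glo CYP2D6 system: proluciferin substrate converted by enzyme to luciferin, read by luminescence proportional to activity. Enzyme-substrate mix with compound 10 min at room temperature, then NADPH regeneration 1 h before detection reagent.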

[3] = molecular target: Cytochrome P450 2C9 (Homo sapiens) (UniProt P11712); test: Cytochrome P450 family 2 subfamily C member 9 (CYP2C9) small molecule antagonists: luciferase biochemical (cell-free) qHTS assay (AID 1645842; active = well fitted curve in the direction sought with a large enough effect in the repeat runs; an effect the other way counts as inactive or inconclusive; note: nearly all actives have a fitted effect of over 55% in size; note: potency is the fitted concentration of half-maximal effect)
Summary of the method: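 P450-Glo CYP2C9 system: proluciferin substrate with enzyme in mix containing 0.4% BSA, 10 min at room temperature, then NADPH regeneration solution added and incubated 1 h at 37C. Detection reagent stopped reaction; luminescence read after 20 min as RLU.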

[4] = Primary fluorescence-based thiol-reactive (MSTI) qHTS assay for identification of artifact compounds. (AID 1845221);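 note: thiol-reactive compounds lower the probe fluorescence signal; nearly all actives have a fitted effect of over 65% in size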
Summary of the method: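 A multi-concentration qHTS design tested compounds against 4 uM MSTI, pH 7.4 phosphate-buffered saline. Plates were protected from light for 1 h at room temperature before imaging fluorescence.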

[5] = Primary redox qHTS assay for identification of artifact compounds. (AID 1845223)
Summary of the method: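 Redox-cycling detection via DTT (250 uM final) oxidation coupled to Amplex Red (25 uM)/HRP (250 mU/mL) in HBSS. 15 min preincubation plus 30 min after DTT, room temperature. Ex/Em 525/598 nm; 4-parameter Hill fit against DMSO and 10 uM DA3003.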

CRL-7250 = normal cell line; test: Cytotoxic Profiling of Annotated Libraries Using Quantitative High-Throughput Screening (AID 1296008); settings: Five cell lines viability, CellTiter-Glo ATP luminescence, 48-72 h; max response: stronger effect = lower value; note: nearly all actives have a fitted effect of over 60% in size; note: potency is the fitted concentration of half-maximal effect
Summary of the method: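 Cytotoxicity was measured as CellTiter-Glo ATP luminescence, read after 10 min at room temperature. Compound treatment of the cells lasted 48 or 72 hr at 37 degrees Celsius in a qHTS format.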

HACAT = test: qHTS assay to identify novel small-molecules to repurpose for Merkel cell carcinoma treatment (AID 1296009); settings: MCC and control cell lines, CellTiter-Glo viability, 72 h; at 44.8 µM (top of the series) unless noted; note: nearly all actives have a fitted effect of over 60% in size
Summary of the method: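 Cell viability measured by CellTiter-Glo following 72 hr compound treatment at 37 degree celsius, with NPC and MIPE libraries tested in 8- and 11-point concentration series.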

PA-1 = test: Primary qHTS to identify gynecologic anti-cancer compounds using libraries of approved drugs and bioactive compounds (AID 1345084); settings: Gynecologic cancer cell panel viability, ATPlite luminescence, 48 h; series mostly up to 57.5 µM; note: nearly all actives have a fitted effect of over 55% in size
Summary of the method: (§1)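 ATP-based viability (ATPlite), 1,000 cells/well, 16 h pre-incubation, 48 h compound at 37 C, 5% CO2, 15 min RT before read.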

[6] = system: Zika virus NS2B-NS3 protease (linked construct); test: Confirmatory screen NINDS AMC qHTS for Zika virus inhibitors (AID 1347152); note: potency is the fitted concentration of half-maximal effect; nearly all actives have a fitted effect of over 70% in size
Summary of the method: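 Concentration-response confirmation used the NINDS linked protease (NS2B hydrophilic domain joined to NS3 protease domain), 1 nM, with a 15-min compound preincubation. Substrate, Nle-KRR-AMC at 10 microM, was read by UV fluorescence before and after 15 min.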

[7] = Confirmatory screen GU Rhodamine qHTS for Zika virus inhibitors qHTS (AID 1347157); note: potency is the fitted concentration of half-maximal effect; nearly all actives have a fitted effect of over 70% in size
Summary of the method: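 Percent inhibition came from the 15-min rise in Rhodamine110 fluorescence (1.5 microM substrate, ~15% conversion), normalized to no-inhibitor and no-enzyme wells and Hill-fitted. Unlinked protease, 25 nM, pH 8.0 Tris buffer; compounds up to 114 microM, 15-min preincubation.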

[8] = Tertiary RLuc qRT-PCR qHTS assay for Zika virus inhibitors (AID 1347169)
Summary of the method: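 Inhibition of ZIKV-RLuc replication in Vero cells, read as Renilla luminescence 1-1.5 hrs after live-cell substrate addition, following 48-72 hrs infection at MOI 1-2 in presence of compound.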

[9] = molecular target: Catechol O-methyltransferase (Homo sapiens) (UniProt P21964); test: Confirmatory Screen for Target Class Profiling of Small Molecule Inhibitors of Methyltransferases (AID 1745852; calls by dose curve); settings: MTase-Glo luminescence, SAH detection, recombinant enzyme; measured here: COMT max response; stronger effect = lower value
[10] = molecular target: Guanidinoacetate N-methyltransferase (Homo sapiens) (UniProt Q14353); test: as above; settings: activity change, negative = inhibition: at 57.3 µM (top of the series) unless noted
[11] = molecular target: Nicotinamide N-methyltransferase (Homo sapiens) (UniProt P40261); test: as above; settings: MTase-Glo luminescence, SAH detection, recombinant enzyme; measured here: NNMT max response; stronger effect = lower value
[12] = molecular target: Phenylethanolamine N-methyltransferase (Homo sapiens) (UniProt P11086); test: as above; settings: MTase-Glo luminescence, SAH detection, recombinant enzyme; measured here: PNMT max response; stronger effect = lower value
CAOV3 = test: Primary qHTS to identify gynecologic anti-cancer compounds using libraries of approved drugs and bioactive compounds (AID 1345084); settings: Gynecologic cancer cell panel viability, ATPlite luminescence, 48 h; series mostly up to 57.5 µM; note: nearly all actives have a fitted effect of over 55% in size
Summary of the method: as §1

SKOV3 = test: as above; settings: Gynecologic cancer cell panel viability, ATPlite luminescence, 48 h; series mostly up to 57.5 µM
Summary of the method: as §1

[13] = P-glycoprotein substrates identified in KB-8-5-11 adenocarcinoma cell line, qHTS therapeutic library screen (AID 1346987); note: potency is the fitted concentration of half-maximal effect; nearly all actives have a fitted effect of over 65% in size
Summary of the method: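 In this qHTS, P-gp-rich KB-8-5-11 cells received library compounds across a concentration range. Viability was quantified by luminescence after 72 h at 37 degree C.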

Chain of Cytochrome P450 2D6 (Homo sapiens) (P10635 whole entry, looked up): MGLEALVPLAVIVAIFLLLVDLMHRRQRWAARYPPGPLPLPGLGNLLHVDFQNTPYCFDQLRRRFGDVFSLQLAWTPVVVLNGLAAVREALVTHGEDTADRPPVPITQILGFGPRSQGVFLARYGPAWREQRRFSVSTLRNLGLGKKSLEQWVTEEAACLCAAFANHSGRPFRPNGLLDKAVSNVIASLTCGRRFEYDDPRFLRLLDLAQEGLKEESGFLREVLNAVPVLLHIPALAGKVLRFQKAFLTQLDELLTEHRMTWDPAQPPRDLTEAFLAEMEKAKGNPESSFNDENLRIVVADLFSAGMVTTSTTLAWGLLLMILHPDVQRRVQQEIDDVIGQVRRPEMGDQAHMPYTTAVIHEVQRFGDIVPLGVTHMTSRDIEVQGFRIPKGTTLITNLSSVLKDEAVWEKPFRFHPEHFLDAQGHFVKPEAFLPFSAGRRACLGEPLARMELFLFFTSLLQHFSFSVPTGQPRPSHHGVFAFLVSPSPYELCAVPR
Chain of Cytochrome P450 2C9 (Homo sapiens) (P11712 whole entry, looked up): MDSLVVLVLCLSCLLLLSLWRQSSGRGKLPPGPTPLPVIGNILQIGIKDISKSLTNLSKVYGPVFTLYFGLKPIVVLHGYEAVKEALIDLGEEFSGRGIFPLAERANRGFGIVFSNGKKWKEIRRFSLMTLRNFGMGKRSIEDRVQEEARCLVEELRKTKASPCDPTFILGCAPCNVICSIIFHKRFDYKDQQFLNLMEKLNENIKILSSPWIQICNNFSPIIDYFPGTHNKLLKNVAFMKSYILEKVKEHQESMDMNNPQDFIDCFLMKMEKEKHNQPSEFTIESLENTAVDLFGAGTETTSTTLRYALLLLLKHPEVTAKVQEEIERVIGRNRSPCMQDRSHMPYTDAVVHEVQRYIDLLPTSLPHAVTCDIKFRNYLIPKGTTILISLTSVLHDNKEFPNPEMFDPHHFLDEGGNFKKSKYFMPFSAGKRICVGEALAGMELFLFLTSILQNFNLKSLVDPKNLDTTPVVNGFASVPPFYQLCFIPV
Chain of Phenylethanolamine N-methyltransferase (Homo sapiens) (P11086 whole entry, looked up): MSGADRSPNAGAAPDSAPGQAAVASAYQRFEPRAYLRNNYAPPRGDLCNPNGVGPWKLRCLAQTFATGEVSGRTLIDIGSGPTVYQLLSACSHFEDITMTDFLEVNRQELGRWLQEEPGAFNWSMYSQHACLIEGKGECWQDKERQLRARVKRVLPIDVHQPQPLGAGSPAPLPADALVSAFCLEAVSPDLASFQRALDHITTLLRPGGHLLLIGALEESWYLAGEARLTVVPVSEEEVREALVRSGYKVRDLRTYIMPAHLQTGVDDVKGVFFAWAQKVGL
Chain of Catechol O-methyltransferase (Homo sapiens) (P21964 whole entry, looked up): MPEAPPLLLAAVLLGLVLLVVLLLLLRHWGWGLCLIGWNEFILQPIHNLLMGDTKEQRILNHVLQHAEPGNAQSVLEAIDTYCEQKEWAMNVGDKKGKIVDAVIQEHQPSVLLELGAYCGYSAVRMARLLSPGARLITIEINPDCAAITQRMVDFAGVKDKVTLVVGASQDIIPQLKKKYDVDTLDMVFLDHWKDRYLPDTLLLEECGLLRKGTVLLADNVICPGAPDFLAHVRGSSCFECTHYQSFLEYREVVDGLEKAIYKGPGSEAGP
Chain of Nicotinamide N-methyltransferase (Homo sapiens) (P40261 whole entry, looked up): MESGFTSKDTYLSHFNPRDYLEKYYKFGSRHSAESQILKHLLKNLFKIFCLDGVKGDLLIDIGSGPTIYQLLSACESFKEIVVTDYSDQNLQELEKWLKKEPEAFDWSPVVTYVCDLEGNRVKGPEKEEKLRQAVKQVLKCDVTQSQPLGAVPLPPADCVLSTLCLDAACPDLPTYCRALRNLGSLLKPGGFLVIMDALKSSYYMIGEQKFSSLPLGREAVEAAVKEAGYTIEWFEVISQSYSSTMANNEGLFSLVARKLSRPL

## COc1cc(-c2cc(-c3ccc(N4CCNCC4)cc3)cnc2C)cc(OC)c1OC
[1]
  Potency: inactive
[2]
  Potency: inactive
[3]
  Potency: 19 µM (active)
[4]
  Potency: inactive
[5]
  Potency: inactive
CRL-7250
  outcome: inactive
HACAT
  outcome: inactive
PA-1
  Potency: inactive

## COc1cc(O)ccc1OCCNCC(O)COc1cccc2[nH]c3ccccc3c12 (centres undefined)
[5]
  Potency: inactive
CRL-7250
  max response: -16.8% (inactive)
HACAT
  outcome: inactive
PA-1
  Potency: inactive

## CC(C)(C)c1ccc(CNC(=S)NCc2ccc(NS(C)(=O)=O)c(F)c2)cc1
[2]
  Potency: 3.38 µM (active)
[3]
  Potency: 0.151 µM (active)
[4]
  Potency: inactive
CRL-7250
  max response: -28.3% (inactive)
PA-1
  Potency: inactive

## CN(Cc1ccc(C(=O)O)cc1)c1ccc(OCc2c(-c3c(Cl)cccc3Cl)noc2C2CC2)nc1C(F)(F)F
[6]
  Potency: 13.9 µM (active)
[7]
  Potency: 2.21 µM (active)
[8]
  Potency: 13.1 µM (active)
[3]
  Potency: 10.7 µM (active)
[9]
  activity: -2.57%
[10]
  activity change, negative = inhibition: -2.02%
[11]
  activity: -0.741%
[12]
  activity: 0.284%
[4]
  Potency: inactive
[5]
  Potency: inactive
CRL-7250
  outcome: inactive
CAOV3
  Potency: inactive
PA-1
  Potency: inactive
SKOV3
  Potency: inactive

## C=C1CC[C@@H]2[C@](C)(CO)[C@H](O)CC[C@@]2(C)[C@@H]1C/C=C1/C(=O)OC[C@@H]1O
[5]
  Potency: inactive
CRL-7250
  max response: -17.3% (inactive)
HACAT
  outcome: inactive
CAOV3
  Potency: inactive

## O=S(=O)(c1cccc2ccccc12)n1ccc2ccc(N3CCN4CCCC4C3)cc21 (centres undefined)
[13]
  Potency: 20.6 µM (active)
[2]
  Potency: 2.68 µM (active)
[3]
  Potency: 12 µM (active)
CRL-7250
  max response: -10.4% (inactive)
CAOV3
  Potency: inactive
SKOV3
  Potency: inactive

## CC(=O)c1c(OCCN2CCCCC2)c(OCCC(C)c2ccc(F)cc2)c2oc(C)nc2c1C (centres undefined)
[13]
  Potency: 20.6 µM (active)
[2]
  Potency: 0.477 µM (active)
[3]
  Potency: 19 µM (active)
[4]
  Potency: inactive
[5]
  Potency: inactive
CRL-7250
  max response: -7.29% (inactive)
HACAT
  outcome: inactive

## CNC(=O)c1cccc2cc(Oc3ccnc4cc(OCC5(N)CC5)c(OC)cc34)ccc12
[2]
  Potency: inactive
[3]
  Potency: 7.56 µM (active)
[4]
  Potency: inactive
CRL-7250
  Potency: 4.61 µM (active)
HACAT
  outcome: inactive

## Cn1cc(-c2cnc3ccc4ccc(CS(=O)(=O)NCc5ccccn5)cc4c(=O)c3c2)cn1
[1]
  Potency: inactive
[2]
  Potency: 12 µM (active)
[3]
  Potency: inactive
[9]
  activity: -3.92%
[10]
  Potency: inactive
[11]
  activity: -3.63%
[12]
  activity: -3.14%
[4]
  Potency: inactive
CRL-7250
  max response: -6.66% (inactive)
CAOV3
  Potency: inactive
PA-1
  Potency: inactive
